# In ChEMBL document CHEMBL4513216, “Probing the Open Global Health Chemical Diversity Library for Multistage-Active Starting Points for Next-Generation Antimalarials” (ACS Infect Dis, 2020):
# In all, about 69,000 compounds went through this assay and about 8,600 (12%) showed an effect of 50% or more. The entries come from a sample that favours strong results as a whole.
# Tested on: Plasmodium berghei
# Experiment: Screen against P. berghei liver stage (PbLuc), transformed with Luciferase, at 10uM
# Format: functional, HepG2
# Settings: tested at 10 uM
row,Compound,INHIBITION [%]
1,Cn1ccnc1CN1CCC2(COCCN(S(=O)(=O)C3CC3)C2)C1 (configuration not stated),64.3
2,CNc1cc(N2CCCC2CNCc2cnc(C)s2)ncn1 (configuration not stated),7.61
3,Cc1cccc(NC(=O)c2sc(C)nc2C)n1,-9.57
4,O=c1[nH]cnc2c1CCN(S(=O)(=O)c1cccc(OC(F)(F)F)c1)C2,-23.7
5,CCc1nc(CC2CN(c3ncnc4nc(C)cc(C)c34)CCO2)no1 (configuration not stated),22
6,Cn1nccc1CCC(=O)N1CCC(c2cnccn2)CC1,54.4
7,NC(=O)C1(c2cnccn2)CCCN1Cc1cccc(Cl)c1 (configuration not stated),15.9
8,Cc1cc2ncn(C[C@]3(O)CCCN4CCCC[C@@H]43)c2cc1C,49.4
9,c1ccc(N2CCN(Cc3cnc(C4CCCCO4)nc3)CC2)nc1 (configuration not stated),51.7
10,Cn1cccc1C(=O)NCc1cn2c(n1)CN(Cc1cccnc1)CC2,15.8
11,C[C@H]1CN(c2ccccn2)C[C@@]12CCN(c1cccnc1)C2=O,8.66
12,CCSc1ncc(-c2cc(C3CCC3)nc(N)c2C#N)cn1,48.5
13,CNC(=O)CN1CCC(CN(C)CCSc2ccccc2)CC1,-70.7
14,CNc1ccc(CC2CCCN(C(=O)c3cnco3)C2)nn1 (configuration not stated),1.11
15,CC(NC(=O)NCCCc1n[nH]c(N)c1C#N)c1ccc(F)cc1 (configuration not stated),-25.8
16,COc1cccc(CN2CC(O)CN(C(=O)C3CCC3)CC2=O)c1OC (configuration not stated),49.5
17,Cc1nc(N2CCOCC2)nc2c1CCN(c1nccs1)CC2,37.8
18,COc1cccc(C(NCc2ccc(SC)cc2)c2nccn2C)c1 (configuration not stated),51.2
19,COc1cccc(CN2CCC(Cc3cnc(CN(C)C)cn3)CC2)c1,25.8
20,O=C(Cc1ccsc1)N1CCC(c2noc(-c3ccncc3)n2)CC1,-0.902
21,COCCN1CCC2(CC1)CC(NC(=O)CN(C)C)c1ccccc1O2 (configuration not stated),54.3
22,CN(c1cccnn1)C1CCN(C(=O)c2n[nH]c3c2CCC3)CC1,-16.7
23,CCc1cc(C(=O)N2CCCC(Cc3ccc(NC)nn3)C2)on1 (configuration not stated),60.4

row,Compound,INHIBITION [%]
1,CN1CC(=O)N(c2cccc(F)c2)CC12CCN(Cc1cnn(C)c1)C2 (configuration not stated),18.2
2,O=C(COCc1ccccc1)NCc1ccc(O)c(F)c1,-7.93
3,Cc1nc(CN2CCN(C(=O)CC(C)(C)c3ccccc3)CC2)no1,-73.6
4,CCC(c1ccc(F)cc1F)N1CCN(CCO)CC1 (configuration not stated),48.1
5,CS(=O)(=O)NCc1ncn2c1CN(Cc1cccs1)CCC2,-17.9
6,NC(=O)CCn1cc(CNCCCc2csc(N)n2)c2ccccc21,29
7,CCOc1ccccc1CCn1cc2[nH]cccc-2c1=O,41.5
8,Cc1noc(C)c1CN(Cc1cccnc1)C1CN2CCC1CC2 (configuration not stated),10.3
9,CC(C)Sc1nnnn1C1CCCC1,66.9
10,CC(c1ccc(Cl)cc1)N1CCN(CCCS(C)(=O)=O)CC1 (configuration not stated),-5.1
11,Cc1nc(C2CCCN2C(=O)c2ccc(F)cc2)ncc1C(N)=O (configuration not stated),55.6
12,Cn1cnc2c1CCN(Cc1csc(C3CCCC3)n1)C2,-19.9
13,O=C(Cn1ccc2ccc(Cl)cc21)/N=c1\[nH]nc(C2CCCO2)s1 (configuration not stated),39.7
14,CN1C[C@@H]2CN(C(=O)NCc3cccc(F)c3)CCC[C@]2(C(=O)O)C1,-10.5
15,CC(c1ccco1)n1cc(-c2cc(CN3CCCC3)cs2)nn1 (configuration not stated),5.23
16,COc1ccc(-c2cnc(CN3CCCC3CO)o2)cc1 (configuration not stated),15.1
17,CCN(Cc1ccccc1)Cc1nc2c(cnn2C)c(=O)[nH]1,-51.5
18,CN(CC(=O)NCC1CCCO1)Cc1nc2c(s1)CCCC2 (configuration not stated),57.1
19,CCC(C)NC(=O)Nc1cccc(OC)c1 (configuration not stated),-32
20,Cc1cc(C(=O)N2CCC(CCn3cccn3)CC2)c(C)o1,39.5
21,c1cc(CN2CCC(c3nnc4n3CCCCC4)CC2)c2nonc2c1,64.4
22,O=C(Nc1ccccc1)C1CN(Cc2ccsc2)CC12CCOCC2 (configuration not stated),-3.12
23,CC(C)CSCCCNC(=O)C1CCOCC1,6.54

row,Compound,INHIBITION [%]
1,N[C@H]1c2ccccc2C[C@@H]1NC(=O)C1CCN(Cc2ccco2)CC1,-13.6
2,CSCCC(=O)N1CCCC1c1ccsc1 (configuration not stated),1.81
3,CC(C)CN1CCC2(CCN(Cc3ccc(F)cc3)CC2)C1=O,-15.9
4,O[C@@H]1CCN(CC2CCOC2)[C@H]1Cc1ccccc1 (some centres not stated),46.7
5,O=C1[C@@H]2CCN(Cc3ccoc3)C[C@@H]2OCCN1c1cccnc1,54.4
6,CC(C)CN1C(=O)CC[C@H]2CN(C(=O)Cn3ccccc3=O)CC[C@H]21,45.8
7,Cc1ccc(NC2CCN(C(=O)c3ccc(F)c(C)c3)CC2)nn1,47.1
8,CC(=O)N1CCn2c(nnc2C2CCCCN2C(C)=O)C1 (configuration not stated),-55
9,O=C(Cn1cccnc1=O)NC(Cc1ccsc1)c1ccccn1 (configuration not stated),41.5
10,CC(C)n1cc(CN(Cc2ccc(F)cc2)CC2CCCO2)cn1 (configuration not stated),18.4
11,COc1ccc(CN2CCC3(CC2)CCN(c2cnn(C)c2)C3=O)cc1,43.9
12,CCC1c2ccsc2CCN1C(=O)NCc1cccnc1OC (configuration not stated),9.383
13,CC(C)N1CCOC(c2cc(CCO)[nH]n2)C1 (configuration not stated),29.21
14,CCOCC(=O)N1C[C@@H](O)[C@H](NC(C)=O)C1,4.41
15,CC(=O)N(C)C1CCN(C(=O)NCCc2cc(F)ccc2F)CC1,-6.67
16,O=C1CC(NS(=O)(=O)c2ccc(Br)cc2)CN1 (configuration not stated),53.7
17,Cc1cccc(CN2CCOC(C)(C(=O)N3CCOCC3)C2)n1 (configuration not stated),59
18,O=C(NC(c1ccccc1)c1cccnc1)C1CC1 (configuration not stated),25.8
19,COCC(=O)N1CCC2(CC1)CC(OC)CO2 (configuration not stated),70.4
20,CNc1ncccc1CN1CCCCC1c1cc(C)n2ccnc2n1 (configuration not stated),13
21,N#Cc1cc(NC(=O)c2ccsc2)ccc1N1CCC(O)CC1,35.1
